From PubChem BioAssay AID588590 (National Center for Advancing Translational Sciences (NCATS), 2011)
In all, about 390,000 compounds went through this assay and about 4,000 (1%) were called active. A call without a number means that no potency is given here. Not shown: some 7% with an inconclusive outcome. Calls follow the shape of the dose curve; as a rule, active = well fitted inhibition curve with a large enough effect; inconclusive = small, poorly fitted or top-dose-only effect, or another doubt; inactive = no such curve, though single readings can be large or run the other way. Only a selection was taken, and actives are over-represented in it overall.

target: DNA polymerase iota (Homo sapiens) (UniProt Q9UNA4); experiment: qHTS for Inhibitors of Polymerase Iota; details: Pol iota fluorescent replication assay, 10 min; series mostly up to 115 µM
Excerpt: DNA polymerases, such as Pol iota, are specifically involved in DNA repair. Pol iota specifically plays an important role in translesion synthesis, where the normal high-fidelity DNA polymerases cannot proceed and DNA synthesis stalls. […] Thus, while pol eta's (and most likely iota's) normal function is to protect humans against the deleterious consequences of DNA damage, under certain conditions they can have deleterious effects on human health. As a consequence, we propose to utilize a high throughput replication assay to identify small molecule inhibitors of pol iota.
In a collaboration between the National Institute of Child Health & Human Development (NICHD) and NIH Chemical Genomics Center, a high-throughput, fluorescent screen was developed to screen the NIH Molecular Libraries Small Molecule Repository (MLSMR). This screen is used to identify inhibitors of pol iota.
NIH Chemical Genomics Center [NCGC]
NIH Molecular Libraries Probe Centers Network [MLPCN]
Assay Submitter (PI): Roger Woodgate, NICHD)
Three microliters of reagents (buffer in column 3 and 4 as negative control and 10 nM Pol iota in columns 1, 2, and 5-48) will be dispensed into 1,536-well black solid-bottomed plate. Compounds (23 nL) will be transferred via Kalypsys pin tool equipped with 1536-pin array. The plates will then be incubated for 15 min at room temperature, and 1 µL substrate (50 nM final concentration) will be added to start the reaction and kinetically read twice at 0 min and 10 min on the Viewlux reader.
Potency is read from the fitted curve at half-maximal effect.

Chain of DNA polymerase iota (Homo sapiens) (Q9UNA4 whole entry, looked up): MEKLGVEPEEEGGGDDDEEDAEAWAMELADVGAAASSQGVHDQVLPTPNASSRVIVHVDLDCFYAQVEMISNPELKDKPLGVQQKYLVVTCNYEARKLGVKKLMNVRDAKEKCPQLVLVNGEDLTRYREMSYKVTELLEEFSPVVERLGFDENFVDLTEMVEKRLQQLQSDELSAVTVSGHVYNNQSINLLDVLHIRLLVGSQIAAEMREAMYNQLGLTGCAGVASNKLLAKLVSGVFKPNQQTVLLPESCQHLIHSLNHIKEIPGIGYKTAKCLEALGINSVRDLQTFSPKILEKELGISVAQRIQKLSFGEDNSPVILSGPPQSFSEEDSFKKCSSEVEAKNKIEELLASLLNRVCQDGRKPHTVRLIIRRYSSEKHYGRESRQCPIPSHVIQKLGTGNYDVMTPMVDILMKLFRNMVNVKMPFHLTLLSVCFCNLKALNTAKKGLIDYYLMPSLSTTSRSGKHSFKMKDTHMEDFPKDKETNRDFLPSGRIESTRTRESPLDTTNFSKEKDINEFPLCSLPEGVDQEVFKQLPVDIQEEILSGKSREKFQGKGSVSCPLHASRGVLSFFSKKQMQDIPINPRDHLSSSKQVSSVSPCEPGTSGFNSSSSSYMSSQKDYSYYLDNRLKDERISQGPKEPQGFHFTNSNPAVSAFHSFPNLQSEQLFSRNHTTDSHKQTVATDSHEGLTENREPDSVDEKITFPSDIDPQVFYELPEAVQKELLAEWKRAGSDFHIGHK

Row | SMILES | Potency
1 | O=C(NCc1cccs1)c1ccc(Br)o1 | inactive
2 | O=c1[nH]c(=S)[nH]c(O)c1/C=C1\C=Nc2ccccc21 | inactive
3 | CCOP(=O)(OCC)C(Nc1cccc(C)c1)c1ccc(F)cc1 (stereo not given) | inactive
4 | O=C(CN1CCCC1=O)NCCc1ccccc1 | inactive
5 | CC(CCn1cccn1)NC(=O)CCc1nnc(CCc2ccccc2)o1 (stereo not given) | inactive
6 | CC(C)(C)c1ccc(CN2C(=O)CN=C(c3ccccc3)c3ccccc32)cc1 | inactive
7 | Cn1c(=O)oc2cc(S(=O)(=O)N3CCC(C(=O)Nc4ccc(OC(F)(F)F)cc4)CC3)ccc21 | inactive
8 | O=C1NC(=O)N(Cc2ccco2)C(=O)/C1=C\c1cccn1CCOc1ccccc1 | 22.4 µM (active)
9 | Cc1ccc(C)c(NS(=O)(=O)c2ccc(OCC(=O)NCc3cccnc3)cc2)c1 | inactive
10 | CC(C)(C)c1ccc(C(=O)NCc2ccco2)cc1 | inactive
11 | CC1=NNC(=O)C1Cc1c(Cl)cccc1Cl (stereo not given) | inactive
12 | CC(C)N1C(=S)SC(C)(C)C1n1oc(=O)n(-c2ccc(Cl)c(Cl)c2)c1=O (stereo not given) | inactive
13 | S=C(Nc1ccc(Br)cc1Cl)N1CCC2(CC1)OCCO2 | inactive
14 | CO[C@H]1[C@@H](O)[C@@H](C)O[C@H](O[C@H]2[C@H](Oc3cccc4c(O)c5c(=O)oc6ccc(C)c7c(=O)oc(c34)c5c67)O[C@H](C)[C@H](O)[C@@H]2O)[C@@H]1O | 20 µM (active)
15 | CCOC(=O)C(NS(=O)(=O)c1ccc(C)cc1)(C(F)(F)F)P(=O)(OCC(C)C)OCC(C)C (stereo not given) | inactive
16 | CCc1ccccc1NC(=O)c1sc2nc3c(cc2c1N)CN(Cc1ccccc1)CC3 | inactive
17 | N#Cc1c(Cl)c(Cl)c(Cl)c(C#N)c1Cl | 1.58 µM (active)
18 | O=[N+]([O-])c1ccc(Cl)c(Cl)c1 | inactive
19 | Cc1ncoc1C(=O)NCCC(c1ccccc1)c1ccccc1 | inactive
20 | O=C(O)c1cc[c]([Sb](=[O])([OH])[OH])cc1[N+](=O)[O-] | 1 µM (active)
21 | O=S(=O)(Nc1ccc2[nH]ncc2c1)c1ccccc1Cl | inactive
22 | O=C1NC(=O)N(c2ccccc2)C(=O)/C1=C/c1ccc([N+](=O)[O-])s1 | 11.2 µM (active)
23 | O=C(Oc1ccc2c(c1)CCC2)N1CCOCC1 | inactive
24 | Cc1cc(/C=C2/C(=O)NC(=O)N(Cc3ccco3)C2=O)c(C)n1-c1ccc(C(=O)O)cc1 | 14.1 µM (active)
25 | O=c1c2ccccc2nc(/C=C/c2ccc(F)cc2)n1-c1ccccc1O | inactive
26 | Cn1cc(/C=C/c2nc3ccccc3c(=O)n2-c2ccccc2)c2ccccc21 | inactive
27 | O=P1(Oc2ccccc2)CC(O)C(O)C(COCc2ccccc2)O1 (stereo not given) | inactive
28 | CC(=O)c1c(O)c(C)c(O)c(Cc2c(O)c3c(c(C(=O)/C=C/c4ccccc4)c2O)OC(C)(C)C=C3)c1O | 50.1 µM (active)

Row | SMILES | Potency
29 | O=C1c2ccccc2NC(c2ccccc2O)N1NS(=O)(=O)c1ccccc1 (stereo not given) | inactive
30 | Cc1ccc(NC(=O)CN(C)CC(=O)Nc2cccc(F)c2)cc1[N+](=O)[O-] | inactive
31 | CCOc1ccc(C(NC(=O)c2cc(OC)c(OC)c(OC)c2)c2cc(Cl)c3cccnc3c2O)cc1 (stereo not given) | inactive
32 | Cc1nnc(NCc2ccccc2)c2c1nnn2Cc1ccc(F)cc1 | inactive
33 | CC(=O)NBr | inactive
34 | O=C1NC(=O)N(Cc2ccco2)C(=O)/C1=C\c1ccc(-c2ccc(F)cc2)o1 | 11.2 µM (active)
35 | CCCCN1C2CCC1CC(OC(c1ccc(F)cc1)c1ccc(F)cc1)C2 (stereo not given) | inactive
36 | O=C(C1CCN(S(=O)(=O)c2ccc(Br)s2)CC1)N1CCN(c2ccccc2)CC1 | inactive
37 | COc1ccc(N2C(=O)/C(=C/c3ccco3)C(=O)NC2=S)cc1 | 4.47 µM (active)
38 | CCN(CC)C(=O)Oc1ccc(Br)cc1C(=O)Nc1ccc(F)c(Cl)c1 | inactive
39 | COc1cc(C2c3cc4c(cc3C(O)C3COC(=O)C23)OCO4)cc(OC)c1OC (stereo not given) | inactive
40 | CC[C@H]1CN2CCc3cc(OC)c(OC)cc3[C@@H]2C[C@@H]1C[C@H]1NCCc2cc(OC)c(OC)cc21 | inactive
41 | CCCCOP(=O)(c1ccc(N(C)C)cc1)C(O)c1cc(OC)ccc1OC (stereo not given) | inactive
42 | Cc1ccc(NC(=O)O/N=C/c2cccc([N+](=O)[O-])c2)cc1 | inactive
43 | O=c1c2ccccc2nc(/C=C/c2ccco2)n1-c1ccccc1O | 44.7 µM (active)
44 | Cc1ccccc1NC(=O)c1c(NC(=O)c2ccccc2F)sc2c1CCC(C)C2 (stereo not given) | inactive
45 | CCOCCCNC(=O)c1c(NC(=O)c2nc(SC)ncc2Cl)sc2c1CCCC2 | inactive
46 | CCOC(=O)c1ncn2c1[C@@H]1CCCN1C(=O)c1cc(OC)ccc1-2 | inactive
47 | O=C1C=C(NS(=O)(=O)c2ccccc2)C(=O)c2ccccc21 | inactive
48 | CCOC(=O)c1ccc(N2C(=O)c3[nH]nc(-c4ccccc4)c3C2c2ccc(C(C)C)cc2)cc1 (stereo not given) | inactive
49 | CNCC[C@H](Oc1ccc(C(F)(F)F)cc1)c1ccccc1 | inactive
50 | O=C(c1ccccc1[N+](=O)[O-])N1CCC2(CC1)OCCO2 | inactive
51 | CC(=O)c1ccc(OC(=O)N2CCOCC2)cc1 | inactive
52 | O=C(O)/C=C/c1ccc2c(c1)OCO2 | inactive
53 | c1csc(-c2nnc(COc3ccc4c(c3)OCO4)o2)c1 | inactive
54 | COc1cc([C@@H]2c3cc4c(cc3[C@H](OC(C)=O)[C@H]3COC(=O)[C@H]23)OCO4)cc(OC)c1OC | inactive
55 | O=C1CC(=O)N(Cc2ccccc2)C(=O)N1CCCCCCN1C(=O)CC(=O)N(Cc2ccccc2)C1=O | 17.8 µM (active)
